Assay results as given in PubChem BioAssay (NCATS).
Records with an inconclusive call do not appear. Calls of active or inactive are those of the source. The call rests on the fitted dose curve; in most records, active means well fitted cell-killing curve with a large enough effect; inconclusive means small, poorly fitted or top-dose-only effect, or effect the other way; inactive means flat fitted curve, though single readings scatter. Where a SMILES comes first, the peptide text is derived from it.

The molecules below were run on Es-2 (assay: Primary qHTS to identify gynecologic anti-cancer compounds using libraries of approved drugs and bioactive compounds (AID 1345084; further: nearly all actives have a fitted effect of over 55% in size)). Settings: Gynecologic cancer cell panel viability, ATPlite luminescence, 48 h; series mostly up to 57.5 µM; activity change, negative = cytotoxicity: at the top concentration.
Outline: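 Measured: luminescence after ATPlite addition (15 min, RT). Exposure: 48 h, 37 C, 5% CO2.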
On the % scale 0 is the no-effect control and ±100 the full control effect.

Molecule | activity change, negative = cytotoxicity
COc1cc(/C=C/C(=O)O[C@H]2C[C@@H]3C(C(=O)O)=CO[C@@H](O[C@@H]4O[C@H](CO)[C@@H](O)[C@H](O)[C@H]4O)[C@@H]3[C@H]2C)ccc1O | -0.784% [at 25.3 µM] (inactive)
H-DPPDPDRFYGMM-NH2 | 1.01% [at 25.3 µM] (inactive)
CC1(C)C=Cc2c(ccc3c2N=C2C(C)(C)[C@@H]4C[C@]56CCCN5C(=O)[C@@]4(C[C@]23O)NC6=O)O1 | -0.0258% [at 25.3 µM] (inactive)
O=C(OC[C@H]1O[C@@H](Oc2ccccc2COC(=O)C2(O)C=CCCC2O)[C@H](O)[C@@H](O)[C@@H]1O)c1ccccc1 (stereo partly drawn) | -2.61% [at 25.3 µM] (inactive)
Cc1cc(CNC(=O)c2cc(C(=O)NCc3ccc(F)c(C)c3)ncn2)ccc1F | 0.0603% (inactive)
CC(C)=CC1C[C@](C)(O)[C@@H]2[C@H]3CCC4[C@@]5(C)CC[C@H](O[C@@H]6OC[C@H](O)[C@H](O[C@@H]7O[C@H](CO[C@@H]8O[C@H](CO)[C@@H](O)[C@H](O)[C@H]8O)[C@@H](O)[C@H](O)[C@H]7O)[C@H]6O[C@@H]6O[C@@H](C)[C@H](O)[C@@H](O)[C@H]6O)C(C)(C)[C@@H]5CC[C@@]4(C)[C@@]34CO[C@@]2(C4)O1 (stereo partly drawn) | 11.4% [at 11.6 µM] (inactive)
CC(=O)NCC1CN(c2ccc(-c3ccc(CNCc4cn[nH]n4)cc3)c(F)c2)C(=O)O1 (stereo not drawn) | -2.23% (inactive)
COC(=O)[C@H](Cc1ccc([N+](=O)[O-])cc1)NC(=O)c1cccc2ccccc12 | -0.0904% (inactive)
Cn1nccc1-c1ccccc1Oc1ccc(S(=O)(=O)Nc2nccs2)cc1C#N | 2.58% (inactive)
CSCC1OC(n2cnc3c(N)ncnc32)C(O)C1O (stereo not drawn) | -0.558% (inactive)
COc1ccc([C@H]2OC[C@H]3[C@@H]2CO[C@@H]3c2ccc(O[C@@H]3O[C@H](CO)C(O)[C@H](O)[C@H]3O)c(OC)c2)cc1OC (stereo partly drawn) | -0.577% [at 25.3 µM] (inactive)
CC1CCC2C(C(=O)O)=CC3(O)CC(C)(C)CC123 (stereo not drawn) | 9.5% (inactive)
COc1cccc(CNc2ccc(S(=O)(=O)Nc3nc4ccccc4s3)cc2)c1O | 7.45% (inactive)
CC(=O)NC(Cc1ccccc1)C(=O)NC(C(=O)O)C(C)C (stereo not drawn) (Ac-Phe-Val-OH; configuration not given here) | 1.83% (inactive)
C=C1CCC2C(C)(C(=O)OC)CCCC2(C)C1CCC1=CCOC1=O (stereo not drawn) | -1.22% [at 38.5 µM] (inactive)
CC1=C2CC3C(CCC3(C)O)C(C)(O)CC2OC1=O (stereo not drawn) | 7.51% (inactive)
Cc1occc1C(=O)n1ccnc1 | 4.43% (inactive)

Molecule | activity change, negative = cytotoxicity
COc1cc(C(CO)CO[C@@H]2O[C@H](CO)[C@@H](O)[C@H](O)[C@H]2O)ccc1O (stereo partly drawn) | 0.819% [at 38.5 µM] (inactive)
O=C(O)CC1(O)C(=O)Nc2ccccc21 (stereo not drawn) | -0.751% (inactive)
CN(C)C(=O)C(O)C(Cc1ccccc1)NC(=O)c1cc2cc(Cl)ccc2[nH]1 (stereo not drawn) | 3.76% (inactive)
O=C(CCc1ccccc1)c1c(O)c([C@@H]2O[C@H](CO)[C@@H](O)[C@H](O)[C@H]2O)c(O)c([C@@H]2O[C@H](CO)[C@@H](O)[C@H](O)[C@H]2O)c1O | 0.476% [at 25.3 µM] (inactive)
CC(O)C1NC(=O)C2CCCN2C1=O (stereo not drawn) | 5.84% (inactive)
CC1(C)OC(=O)CC(O)C2(C)C1CC(=O)C1(C)C2C(O)CC2(C)C(c3ccoc3)OC(=O)C3OC321 (stereo not drawn) | 5.15% [at 25.3 µM] (inactive)
CC(=O)OC1CCC2(C)C(CCC3(C)C2CC=C2C4CC(C)(C)CCC4(C)CCC23C)C1(C)C(=O)O (stereo not drawn) | -3.97% [at 25.3 µM] (inactive)
C=C(CCO)C(=O)OCC1OCC(OC(=O)C(=C)CCO[C@@H]2O[C@H](COC(=O)C(=C)CCO[C@@H]3O[C@H](CO)[C@@H](O)[C@H](O)[C@H]3O)[C@@H](O)[C@H](O)[C@H]2O)C(O)C1O (stereo partly drawn) | 5.15% [at 25.3 µM] (inactive)
CC(C)C1CCC(CO)=CC1/C=C(\CO)C(=O)OCC1(O)CCC(C(C)C)C2C=C(C(=O)O)COC(=O)C21 (stereo not drawn) | 6.1% [at 25.3 µM] (inactive)
Fc1cccc(CN(C2=NCCN2)c2c(Cl)cccc2Cl)c1 | 1.28% (inactive)
C[C@]12CCC[C@](C)(C(=O)O)C1CCC13CC(CO)C(CCC12)C3 (stereo partly drawn) | 5.15% [at 38.5 µM] (inactive)
O=C(/C=C/c1ccc(O)cc1)OC[C@H]1O[C@H](O[C@@]2(CO)O[C@@H](CO)[C@H](O)[C@H]2O)[C@H](O)[C@@H](O)[C@@H]1O | 7.16% [at 25.3 µM] (inactive)
c1ccc2c(Nc3nnc(-c4ccncc4)s3)cccc2c1 | -20.1% (inactive)
C/C=C/C=C/C=C/C(=O)O[C@@H]1[C@@H](OC)C2=C(C(=O)N(C(CCC(=O)O)C(=O)O)C2)[C@@]2(C)CCCC(C)(C)[C@H]12 (stereo partly drawn) | -6.08% [at 25.3 µM] (inactive)
O=C(OC[C@H]1O[C@@H](Oc2ccccc2CO)[C@H](O)[C@@H](O)[C@@H]1O)c1ccccc1 | 3.78% [at 38.5 µM] (inactive)
C[C@H]1[C@@H](O)[C@H](O)C2[C@]3(C)C([C@@H](O)[C@H]4OC(=O)[C@@H]1[C@@]24C)[C@](C)(O)C=C[C@H]3O[C@@H]1O[C@H](CO)[C@@H](O)[C@H](O)[C@H]1O (stereo partly drawn) | 5.87% [at 25.3 µM] (inactive)
